In PubChem BioAssay (NCI):
About 79,000 compounds went through this panel and 15% of them were active in at least one assay; those are over-represented in the sample as a whole. Cut-off read from the data, not from the text of the source: active = growth inhibition above about 70%; inactive = the rest.

Legend:
[1] = NCI Yeast Anticancer Drug Screen. Data for the rad50 strain (AID 155);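 note: 0% = growth of vehicle-only cultures of the same strain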; conditions: S. cerevisiae rad50 strain growth inhibition; at 50.0 µM; active compounds read high
Procedure, shortened: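 Yeast carrying a defined DNA repair defect were exposed to test compounds, and growth was compared with vehicle-treated controls to give percent inhibition.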

[2] = NCI Yeast Anticancer Drug Screen. Data for the mec2-1 strain (AID 157); conditions: S. cerevisiae mec2-1 strain, at 50.0 µM, active compounds read high
Procedure, shortened: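 Test agents were screened against the mec2-1 yeast strain, with defined DNA repair or cell cycle alteration. Growth was scored as inhibition against vehicle-only controls.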

[3] = NCI Yeast Anticancer Drug Screen. Data for the sgs1 mgt1 strain (AID 161);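 note: 0% = growth of cultures given vehicle only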; conditions: S. cerevisiae sgs1 mgt1 strain, at 50.0 µM, active compounds read high
Procedure, shortened: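 Inhibition of yeast growth, normalised to vehicle-treated controls, is reported for a strain bearing genetic alterations in DNA damage repair.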

[4] = NCI Yeast Anticancer Drug Screen. Data for the cln2 rad14 strain (AID 165);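 note: 0% = growth equal to vehicle treated cultures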; conditions: S. cerevisiae cln2 rad14 strain, at 50.0 µM, active compounds read high
Procedure, shortened: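 Growth of compound-exposed yeast (cln2 rad14 genotype) measured and expressed as inhibition relative to vehicle.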

[5] = NCI Yeast Anticancer Drug Screen. Data for the bub3 strain (AID 167); conditions: S. cerevisiae bub3 mutant strain, at 50.0 µM, active compounds read high
Procedure, shortened: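 Compounds were applied to a genetically altered yeast strain carrying a cell-cycle control defect. Growth inhibition was scored against vehicle-treated controls.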

[6] = NCI Yeast Anticancer Drug Screen. Data for the mlh1 rad18 strain (AID 175); conditions: S. cerevisiae mlh1 rad18 strain growth inhibition; at 50.0 µM; active compounds read high
Procedure, shortened: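 In this whole-cell yeast screen, a strain with altered DNA damage repair is challenged with compound, and its growth is measured against matched vehicle-treated controls.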

Measured: growth inhibition

CC(=O)N1CC=CCC1
inactive: [1] -16.6% | [2] 5.85% | [3] -17.9% | [4] -7.5% | [5] -1.55% | [6] -2.85%

NC(CS)=NCc1ccccc1
inactive: [1] 0.65% | [2] -1.35% | [3] -12.9% | [4] -86.6% | [5] 8.85% | [6] -6%

CN(C)C=Nc1cc2c3c(c1)CCCN3CCC2
inactive: [1] 10.8% | [2] -0.5% | [3] 13.3% | [4] 11.8% | [5] -2.6% | [6] 31.4%

CCC(O)C(O)(c1ccccc1)c1ccccc1 (stereo unspecified)
inactive: [1] 4.05% | [2] 8% | [3] -8.8% | [4] -2.75% | [5] -1.2% | [6] -6.7%

COC(=O)c1ccccc1N(C(=O)c1ccccc1)c1ccccc1C
inactive: [1] -16.1% | [2] -13.3% | [3] -18.9% | [4] 10.4% | [5] -11.3% | [6] -55%

C/C(=N\N=C(N)N)c1ccc(NC(=S)Nc2ccccc2)cc1
inactive: [1] 5.4% | [2] 3.85% | [3] 26.2% | [4] -19.9% | [5] 3.5% | [6] 9.5%

CCCCC(CC)(CO)CO
inactive: [1] 11.2% | [2] 3.95% | [3] 5.35% | [4] 1.05% | [5] -4.55% | [6] 16.6%

CC(NCCOc1ccccc1)c1ccccc1 (stereo unspecified)
inactive: [1] 9.1% | [2] 33.4% | [3] 3.2% | [4] 10.7% | [5] -0.75% | [6] 9.25%

Nc1nc(-c2ccccc2)cc(-c2cc(-c3ccccc3)nc(N)n2)n1
inactive: [1] 12.8% | [2] -8.35% | [3] -18.9% | [4] -1.5% | [5] -5.95% | [6] 10.3%

O=c1cc[nH]c2cc(C(F)(F)F)ccc12
inactive: [1] -26.4% | [2] -39% | [3] -16.7% | [4] 10.1% | [5] -25.9% | [6] -34%

Cc1nc2cc(C)c(C)cc2[nH]1
inactive: [1] -7.55% | [2] -1% | [3] 3.75% | [4] -9.15% | [5] 8.9% | [6] 5.8%

O=C(O)c1c(CN2CCOCC2)c(O)c(O)c(O)c1CN1CCOCC1
inactive: [1] -1.2% | [2] 0.15% | [3] -7.1% | [4] -2.3% | [5] 1.3% | [6] 5.5%

CC1=COCCO1
inactive: [1] -9.9% | [2] -9.35% | [3] -9.35% | [4] 6.85% | [5] 12.7% | [6] 0.5%

COc1cc2c(cc1OC)C1=NN(c3ccccc3)C(=O)C1CC2 (stereo unspecified)
inactive: [1] 22.8% | [2] 12.6% | [3] 12.3% | [4] -7.2% | [5] 5.55% | [6] 18.8%

CCOC(=O)c1cc(-n2nnc3ccccc32)cn1C
inactive: [1] -4.7% | [2] -23.4% | [3] 0.35% | [4] -3.6% | [5] 19.4% | [6] -0.65%

COc1ccc(C2(C)OCCC(C)O2)cc1 (stereo unspecified)
inactive: [1] -0.25% | [2] -18.1% | [3] 0.1% | [4] -24.1% | [5] -5.2% | [6] 10.6%

CNc1nc(=S)nc(-c2ccccc2)s1
inactive: [1] 11.7% | [2] 13.3% | [3] 11.3% | [4] -8.45% | [5] 11.8% | [6] -9.6%

COC(=O)Nc1cn2nc(C)sc2n1
inactive: [1] -17.4% | [2] 11.4% | [3] -10.1% | [4] -16.1% | [5] 2.6% | [6] -6.95%

CCN(CC)CCN(Cc1ccccc1)C(=S)NC(=O)c1ccccc1
inactive: [1] -4.35% | [2] 2.15% | [3] -5.25% | [4] -5.8% | [5] 7.35% | [6] -19.5%

O=C(COc1ccccc1)Nc1cccc(C(=O)O)c1
inactive: [1] 1.2% | [2] 13.5% | [3] 21.9% | [4] 0.9% | [5] 36.6% | [6] 32.2%

CC(=O)c1cc([N+](=O)[O-])c(N)s1
inactive: [1] 7.35% | [2] -3.2% | [3] -13.2% | [4] 5.25% | [5] -4.15% | [6] -3.8%

CC(=O)c1sc(Nc2nnc(-c3ccc(-c4nnc(Nc5nc(C)c(C(C)=O)s5)o4)cc3)o2)nc1C
inactive: [1] 3.15% | [2] -14.3% | [3] -25% | [4] 6.4% | [5] -3.05% | [6] 3.05%

COc1ccc(OC)c(NC(=O)CCCC(=O)C(C#N)c2c(Cl)cccc2Cl)c1 (stereo unspecified)
inactive: [1] 8.6% | [2] 5.5% | [3] -5.7% | [4] -8.05% | [5] 9.2% | [6] -3.5%

O=C(C[n+]1cc(Br)cc(Br)c1)c1ccc(Cl)cc1
inactive: [1] -9.6% | [2] -15.8% | [3] -13% | [4] -13.8% | [5] -30.1% | [6] -7.9%

CCCN=C1NS(=O)(=O)c2ccccc21
inactive: [1] 8.35% | [2] -14.8% | [3] -15.3% | [4] -11.8% | [5] -7.55% | [6] -7.7%

COc1ccc(NCc2cnc3nc(N)nc(N)c3c2C)cc1
inactive: [1] 7% | [2] 6.6% | [3] 16.6% | [4] 16.5% | [5] 1.85% | [6] -49%

Cc1cc(C(=O)C=[N+]=[N-])c(CN2C(=O)c3ccccc3C2=O)c(=O)n1C
inactive: [1] -0.8% | [2] -9.55% | [3] -3.4% | [4] 5.95% | [5] -13.5% | [6] 1.4%

COc1cccc(Nc2nc(NS(=O)(=O)c3cc(C)c(Cl)cc3S)n[nH]2)c1
inactive: [1] -7.6% | [2] -2.3% | [3] -6.25% | [4] 7.95% | [5] 16.1% | [6] 15.8%

COc1ccc(NC(=O)CC(=O)n2nc(C)c(N=Nc3ccccc3C(=O)O)c2C)cc1
inactive: [1] 8.6% | [2] 10.6% | [3] -6.05% | [4] -42.5% | [5] -1.35% | [6] 15.3%

CCOC(=O)/C=C(\N)c1ccccc1
inactive: [1] -7.8% | [2] -13.2% | [3] -15.6% | [4] -43.8% | [5] -30.4% | [6] -6.8%

O=C(CCN1CCCC1)Nc1ccc2sc3ccccc3c(=O)c2n1
inactive: [1] 38.5% | [2] -61.8% | [3] 8.75% | [4] 9.7% | [5] 16.6% | [6] 10.6%

CC(C)CCCC(C)C1CCC2(C)C3=C(CCC12C)C1(C)Cc2cnn(-c4ccccc4)c2C(C)(C)C1CC3 (stereo unspecified)
inactive: [1] -6.4% | [2] -6.05% | [3] -6.65% | [4] -12.8% | [5] -2.85% | [6] -17.4%

O=[N+]([O-])/C(Cl)=C(/C(Cl)=C(Cl)Cl)N1CCOCC1
inactive: [1] 5.55% | [2] 4.8% | [3] 44% | [4] 6.35% | [5] 23.9% | [6] 11.7%

CCSc1n[nH]c(=O)nc1SC
inactive: [1] 4.3% | [2] -3.25% | [3] -3.9% | [4] -67% | [5] -19.5% | [6] -0.35%

NC(C(=O)O)C1CCCC1 (stereo unspecified)
inactive: [1] 2.8% | [2] -5.1% | [3] -20.8% | [4] -14% | [5] -92.8% | [6] 7.6%

CCOP(=O)(OCC)/C(=C/NC(=S)c1cccnc1)C(=O)OC
inactive: [1] -11% | [2] -1% | [3] -13% | [4] -7.75% | [5] 17.6% | [6] -2.2%

CCCCc1c2c(nn1C(C)=O)C(=O)C=C(Nc1ccccc1)C2=O
inactive: [1] 21.8% | [2] 21.8% | [3] 19.7% | [4] -7.65% | [5] 4.7% | [6] 9.5%

O=C(O)Cc1ccc([N+](=O)[O-])cc1
inactive: [1] 21.1% | [2] -11.3% | [3] 36.1% | [4] 15.2% | [5] 12.8% | [6] 4.75%

Cn1c(=S)[nH]c2cc(Cl)c(Cl)cc21
inactive: [1] 17.4% | [2] -3.05% | [3] 0.55% | [4] -21.7% | [5] -14.7% | [6] 20.4%

COc1ccccc1NC=O
inactive: [1] -1.5% | [2] -25.1% | [3] -3.65% | [4] 16.8% | [5] -7.4% | [6] 2.55%

CCN(CC)CCC1CCNCC1
inactive: [1] 0.5% | [2] -25.2% | [3] -1.8% | [4] 15.8% | [5] -3.9% | [6] 5.75%
